Test [1] can be described thus: APR_HepG2_NuclearSize_72hr: Apredica 72-hour HepG2 Assay for Nuclear Size (AID 2282925). The conditions noted are these: high-content imaging, actives raise or lower the signal. A digest of the protocol:
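HepG2 cells dosed 72 h at 0.39–200 uM (10 concentrations, duplicate) in 0.5% v/v DMSO final. Fixed, Hoechst 33342-stained nuclei imaged; nuclear diameter measured by automated image analysis. Bidirectional fit versus DMSO.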

Test [2] can be described thus: ATG_CRE_CIS: Attagene CIS-FACTORIAL HepG2 Assay for human cAMP Responsive Element (CRE) binding protein 3 (AID 2282926). The following applies: HepG2 CRE cis-reporter, Attagene multiplexed mRNA; actives raise or lower the signal. A digest of the protocol:
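Endogenous CRE-binding activity in HepG2 is reported through a cis-regulated transfected reporter. Following a day of exposure, mRNA levels are determined by reverse transcription PCR and fluorescent fragment analysis; fits run in both directions versus DMSO.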

Test [3] addresses CCAAT/enhancer-binding protein beta (Homo sapiens) (UniProt P17676). The test can be described thus: ATG_C_EBP_CIS: Attagene CIS-FACTORIAL HepG2 Assay for human CCAAT/Enhancer Binding Protein (C/EBP) beta (AID 2282927). The conditions noted are these: HepG2 Attagene cis-factorial transcription factor reporter; actives raise or lower the signal. A digest of the protocol:
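HepG2, transient MRTU transfection, 24 h treatment. RT-PCR plus CE fluorescence; DMSO negative control, bidirectional fit.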

The nature of test [4]: ATG_CMV_CIS: Attagene CIS-FACTORIAL HepG2 Assay for human CMV (Internal Marker) (AID 2282928).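 Also: endpoint acts as a background internal control marker rather than a target.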 The conditions noted are these: HepG2 CMV promoter reporter, transcription factor profiling; actives raise or lower the signal. The method, boiled down:
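HepG2 cells transiently transfected with multiple cis-regulated reporter units; 24 h compound exposure. Reporter mRNA quantified by RT-PCR, 6-FAM primer-extension labeling, HpaI digestion and capillary electrophoresis; bidirectional fitting against DMSO baseline.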

Test [5] can be described thus: ATG_DR4_LXR_CIS: Attagene CIS-FACTORIAL HepG2 Assay for human Liver X Receptor (LXR), DR4 submotif (AID 2282929). The following applies: HepG2 Attagene DR4 cis-reporter, mRNA transcription; actives raise or lower the signal. The method, boiled down:
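Readout: reporter transcript fluorescence after RT-PCR and capillary electrophoresis, fitted bidirectionally against DMSO controls. Human HepG2 liver cells carried transiently transfected multiplexed reporter constructs; endogenous transcription factor activity measured 24 h post-dosing.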

A short description of test [6]: ATG_AP_2_CIS: Attagene CIS-FACTORIAL HepG2 Assay for human Activator Protein 2 (AP-2) (AID 2282932). The following applies: HepG2 AP-2 cis-reporter, Attagene transcription factor profiling; actives raise or lower the signal. The method, boiled down: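 Multiplexed mRNA reporter assay in HepG2: cis-regulated units report endogenous factor activity after 24 h treatment. Fluorescence from capillary electrophoresis of RT-PCR products gives the signal, with DMSO as baseline.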

A short description of test [7]: ATG_BRE_CIS: Attagene CIS-FACTORIAL HepG2 Assay for human Bone Morphogenetic Protein (BMP) Response Element (BRE) (AID 2282933). The conditions noted are these: HepG2 BMP response element reporter, Attagene transcription factor profiling; actives raise or lower the signal. A digest of the protocol: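 HepG2 cells transiently transfected with multiplexed cis-element reporter units were dosed with chemical for 24 h. Reporter mRNA was measured by RT-PCR with fluorescent labelling, HpaI digestion and capillary electrophoresis; bidirectional fitting relative to DMSO.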

The target in test [8] is Retinoic acid receptor alpha (Homo sapiens) (UniProt P10276). The experiment in a line: ATG_DR5_RAR_CIS: Attagene CIS-FACTORIAL HepG2 Assay for human Retinoic Acid Receptor Alpha (RARE), DR5 submotif (AID 2282934).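 As to AC50: reporter responds to endogenous RAR alpha beta and gamma in HepG2 not RARA alone.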 The conditions noted are these: HepG2 Attagene cis-factorial RARE DR5 reporter, mRNA; actives raise or lower the signal. A digest of the protocol:
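After 24 h of chemical exposure, transiently transfected HepG2 cells were lysed for total RNA; the DR5-regulated reporter transcript was quantified via RT-PCR and capillary electrophoresis, with activity fitted bidirectionally against DMSO.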

Test [9] deals with Transcription factor E2F1 (Homo sapiens) (UniProt Q01094). The test can be described thus: ATG_E2F_CIS: Attagene CIS-FACTORIAL HepG2 Assay for human E2F Transcription Factor 1 (AID 2282935). The following applies: HepG2 Attagene cis-reporter, E2F reporter RNA transcripts; actives raise or lower the signal. A digest of the protocol:
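Measures reporter transcript levels via RT-PCR with capillary electrophoresis detection in HepG2 cells harboring cis-regulated reporter units; 24 h post-dose; bidirectional curve fitting with DMSO as baseline.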

Test [10] is described as follows: ATG_E_Box_CIS: Attagene CIS-FACTORIAL HepG2 Assay for human Enhancer Box (E-box) (AID 2282936). The conditions noted are these: HepG2 E-box cis-reporter transcription, actives raise or lower the signal. The method, boiled down: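 First, HepG2 cells receive multiple cis-regulated reporter constructs by transient transfection. Next, chemicals are applied for 24 h. Finally, reporter mRNA is quantified via RT-PCR and capillary electrophoresis, with DMSO as baseline.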

The nature of test [11]: ATG_M_61_CIS: Attagene CIS-FACTORIAL HepG2 Assay for M61 Transcription Factor (Internal Marker) (AID 2282937). The following applies: HepG2 Attagene CIS-FACTORIAL M61 internal marker reporter; actives raise or lower the signal. A digest of the protocol: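 Readout: fluorescent reporter mRNA fragments resolved by capillary electrophoresis after RT-PCR. Transiently transfected human HepG2 cells carried MRTU constructs reporting endogenous TF activity; 24 h chemical exposure; gain or loss of signal fitted relative to DMSO.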

The nature of test [12]: ATG_M_19_CIS: Attagene CIS-FACTORIAL HepG2 Assay for M19 Transcription Factor (Internal Marker) (AID 2282939). The following applies: HepG2 Attagene CIS-FACTORIAL M19 internal marker reporter; actives raise or lower the signal. The method, boiled down: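 HepG2 cells transiently transfected with cis-regulated multiple reporter transcription units were dosed for 24 h; reporter mRNA was quantified by RT-PCR, 6-FAM primer-extension labelling, HpaI digestion and capillary electrophoresis, with bidirectional fitting against DMSO baseline.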

A short description of test [13]: ATG_Ets_CIS: Attagene CIS-FACTORIAL HepG2 Assay for human Erythroblast Transformation Specific (ETS) (AID 2282941). The following applies: HepG2 ETS cis-reporter transcription, actives raise or lower the signal. The method, boiled down: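 HepG2 cells transiently transfected with cis-promoter reporter transcription units were dosed for 24 h; reporter mRNA was measured by RT-PCR, 6-FAM primer extension, HpaI digestion and capillary electrophoresis, with bidirectional fitting against DMSO baseline.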

The target in test [14] is Hepatocyte nuclear factor 3-beta (Homo sapiens) (UniProt Q9Y261). The test can be described thus: ATG_FoxA2_CIS: Attagene CIS-FACTORIAL HepG2 Assay for human Forkhead box A2 (FOXA2) (AID 2282942). The conditions noted are these: HepG2 cis-reporter transcription factor activity, 24 h; actives raise or lower the signal. A digest of the protocol:
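Readout: fluorescent reporter transcripts resolved by capillary electrophoresis after RT-PCR. Transiently transfected HepG2, 24 h compound exposure, endogenous TF activity at cis promoter elements. Gain or loss of signal fitted relative to DMSO.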

A short description of test [15]: ATG_FoxO_CIS: Attagene CIS-FACTORIAL HepG2 Assay for human Forkhead box O (FoxO) (AID 2282943). The conditions noted are these: HepG2 Attagene cis-reporter, FoxO element, mRNA; actives raise or lower the signal. A digest of the protocol: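 Transfected HepG2 reporter cells exposed to test chemical for 24 h; reporter RNA measured by reverse transcription, PCR and fluorescent capillary electrophoresis; curves fitted for increases and decreases against DMSO.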

In test [16] the target is Aryl hydrocarbon receptor (Homo sapiens) (UniProt P35869). The experiment in a line: ATG_Ahr_CIS: Attagene CIS-FACTORIAL HepG2 Assay for human Aryl Hydrocarbon Receptor (Ahr) (AID 2282930). The following applies: HepG2 AhR cis-factorial reporter transcription; actives raise or lower the signal. The method, boiled down:
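Endogenous factor activity is tracked through cis-promoter reporter units transfected into HepG2 cells. Transcript levels at 24 h are read by fluorescent RT-PCR and capillary electrophoresis, with activity in either direction scored relative to DMSO.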

A short description of test [17]: ATG_ERE_CIS: Attagene CIS-FACTORIAL HepG2 Assay for Estrogen Response Element (ERE) (AID 2282940). The conditions noted are these: HepG2 ERE cis-reporter, Attagene RNA transcript; actives raise or lower the signal. The method, boiled down:
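HepG2 cells transiently transfected with cis-promoter-driven multiplexed reporter transcription units report endogenous TF activity. After 24 h compound exposure, reporter mRNA is quantified by RT-PCR with capillary electrophoresis fluorescence; bidirectional fitting versus DMSO baseline.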

Test [18] is described as follows: ATG_AP_1_CIS: Attagene CIS-FACTORIAL HepG2 Assay for human Activator Protein 1 (AP-1) (AID 2282931). The following applies: HepG2 Attagene cis-factorial AP-1 reporter mRNA; actives raise or lower the signal. The method, boiled down:
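Reporter transcripts were measured 24 h after dosing by RT-PCR and capillary electrophoresis of fluorescent fragments. Cells: HepG2 carrying transfected cis-regulated reporter constructs reading endogenous factor activity. Gain or loss fitted against DMSO.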

A short description of test [19]: ATG_GATA_CIS: Attagene CIS-FACTORIAL HepG2 Assay for human GATA Binding Protein (AID 2282944). The following applies: HepG2 GATA cis-element reporter, Attagene multiplex mRNA; actives raise or lower the signal. A digest of the protocol:
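HepG2 cells transiently transfected with multiplexed cis-element reporter units reflecting endogenous transcription factor activity; reporter mRNA measured after 24 h dosing by RT-PCR, 6-FAM labeling, HpaI digestion and capillary electrophoresis. Bidirectional fitting versus DMSO baseline.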

A short description of test [20]: ATG_EGR_CIS: Attagene CIS-FACTORIAL HepG2 Assay for human Early Growth Response 1 (EGR1) (AID 2282938). The conditions noted are these: HepG2 Attagene CIS-FACTORIAL EGR reporter mRNA; actives raise or lower the signal. The method, boiled down: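 Read-out: fluorescent reporter-mRNA fragments resolved by capillary electrophoresis after RT-PCR, 24 h post-dose in transiently transfected HepG2. Endogenous transcription-factor activity reported via cis-element-regulated reporter units; gain or loss fitted relative to DMSO.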

Each structure is given as a SMILES string. Active and inactive are the calls of the source. The calls were made as follows: active = hit-call score of the fitted dose curve at least 0.9, where 1 is the maximum; inactive = score below 0.9.

Aryl hydrocarbon receptor (Homo sapiens), sequence (P35869 whole entry, looked up): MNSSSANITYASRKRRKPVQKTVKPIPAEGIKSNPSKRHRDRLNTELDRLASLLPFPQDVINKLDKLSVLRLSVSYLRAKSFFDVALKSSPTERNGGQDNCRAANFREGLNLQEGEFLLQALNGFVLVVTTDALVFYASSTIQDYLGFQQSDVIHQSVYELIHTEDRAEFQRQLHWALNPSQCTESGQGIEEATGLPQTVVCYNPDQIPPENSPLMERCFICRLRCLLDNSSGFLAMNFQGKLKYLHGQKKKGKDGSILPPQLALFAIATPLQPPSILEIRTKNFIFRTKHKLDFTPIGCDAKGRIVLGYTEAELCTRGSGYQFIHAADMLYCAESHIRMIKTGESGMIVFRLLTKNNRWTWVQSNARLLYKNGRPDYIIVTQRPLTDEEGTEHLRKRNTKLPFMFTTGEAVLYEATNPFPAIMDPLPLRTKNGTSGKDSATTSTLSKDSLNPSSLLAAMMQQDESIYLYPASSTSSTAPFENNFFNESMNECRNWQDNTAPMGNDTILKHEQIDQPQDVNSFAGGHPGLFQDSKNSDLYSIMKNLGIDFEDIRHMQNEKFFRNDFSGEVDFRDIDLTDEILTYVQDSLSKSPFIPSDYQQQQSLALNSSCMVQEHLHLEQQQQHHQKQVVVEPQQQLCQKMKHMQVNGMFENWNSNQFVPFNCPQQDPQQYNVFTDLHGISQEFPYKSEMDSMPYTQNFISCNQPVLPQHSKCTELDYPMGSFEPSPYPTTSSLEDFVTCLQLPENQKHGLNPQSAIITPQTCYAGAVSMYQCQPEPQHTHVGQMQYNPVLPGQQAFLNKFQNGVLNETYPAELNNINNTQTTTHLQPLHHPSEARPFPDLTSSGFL
CCAAT/enhancer-binding protein beta (Homo sapiens), sequence (P17676 whole entry, looked up): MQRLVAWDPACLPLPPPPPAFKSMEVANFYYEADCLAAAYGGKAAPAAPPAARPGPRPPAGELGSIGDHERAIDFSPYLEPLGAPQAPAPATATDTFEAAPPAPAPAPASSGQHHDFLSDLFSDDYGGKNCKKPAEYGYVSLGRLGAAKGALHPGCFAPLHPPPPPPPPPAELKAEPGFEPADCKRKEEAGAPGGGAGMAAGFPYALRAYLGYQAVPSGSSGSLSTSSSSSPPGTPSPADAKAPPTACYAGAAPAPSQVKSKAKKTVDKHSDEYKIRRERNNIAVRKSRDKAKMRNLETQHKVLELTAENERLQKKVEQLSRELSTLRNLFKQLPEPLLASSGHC
Retinoic acid receptor alpha (Homo sapiens), sequence (P10276 whole entry, looked up): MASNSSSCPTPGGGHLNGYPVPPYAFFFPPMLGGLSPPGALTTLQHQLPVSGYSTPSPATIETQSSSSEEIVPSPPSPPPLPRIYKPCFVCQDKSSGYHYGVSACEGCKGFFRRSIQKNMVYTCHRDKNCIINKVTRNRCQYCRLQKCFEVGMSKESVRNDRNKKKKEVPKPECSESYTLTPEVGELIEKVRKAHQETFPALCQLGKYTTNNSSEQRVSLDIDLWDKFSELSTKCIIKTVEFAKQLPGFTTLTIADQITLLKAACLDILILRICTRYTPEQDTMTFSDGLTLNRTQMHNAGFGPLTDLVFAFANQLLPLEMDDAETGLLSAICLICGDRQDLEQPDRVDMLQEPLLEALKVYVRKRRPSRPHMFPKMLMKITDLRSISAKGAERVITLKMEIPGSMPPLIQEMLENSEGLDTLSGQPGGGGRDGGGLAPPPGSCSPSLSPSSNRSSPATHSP
Transcription factor E2F1 (Homo sapiens), sequence (Q01094 whole entry, looked up): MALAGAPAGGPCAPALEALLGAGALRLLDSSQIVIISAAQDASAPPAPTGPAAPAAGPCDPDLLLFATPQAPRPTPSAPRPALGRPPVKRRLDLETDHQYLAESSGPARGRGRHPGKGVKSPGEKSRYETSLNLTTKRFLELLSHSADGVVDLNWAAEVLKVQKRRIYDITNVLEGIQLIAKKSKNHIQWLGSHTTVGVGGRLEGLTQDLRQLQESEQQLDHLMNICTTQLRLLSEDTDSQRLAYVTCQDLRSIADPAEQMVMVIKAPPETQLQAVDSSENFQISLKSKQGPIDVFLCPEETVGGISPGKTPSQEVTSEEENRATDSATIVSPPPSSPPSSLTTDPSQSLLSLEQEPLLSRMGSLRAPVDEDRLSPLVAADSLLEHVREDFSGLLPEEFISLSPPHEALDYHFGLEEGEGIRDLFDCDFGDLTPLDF
Hepatocyte nuclear factor 3-beta (Homo sapiens), sequence (Q9Y261 whole entry, looked up): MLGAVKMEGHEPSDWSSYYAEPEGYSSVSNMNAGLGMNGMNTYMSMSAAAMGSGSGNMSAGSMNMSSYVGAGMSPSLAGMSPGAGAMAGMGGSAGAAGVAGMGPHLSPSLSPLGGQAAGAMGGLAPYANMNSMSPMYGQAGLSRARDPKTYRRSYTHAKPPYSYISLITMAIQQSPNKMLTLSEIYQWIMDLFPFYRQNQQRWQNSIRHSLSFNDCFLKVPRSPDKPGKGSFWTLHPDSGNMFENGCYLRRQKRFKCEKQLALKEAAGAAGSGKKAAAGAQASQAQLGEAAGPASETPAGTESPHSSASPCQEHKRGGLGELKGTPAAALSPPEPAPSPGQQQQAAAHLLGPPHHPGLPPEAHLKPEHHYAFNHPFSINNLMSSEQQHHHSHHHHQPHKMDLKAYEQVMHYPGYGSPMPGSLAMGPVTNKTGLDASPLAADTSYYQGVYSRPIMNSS

For the compound `CC(C)(C)[C@@H](O)[C@@H](Cc1ccc(Cl)cc1)n1cncn1`, the compound was called inactive in [1], in test [4], in test [5], in test [6], in test [9] and in test [10]. For the same compound, the compound was classed as inactive in test [11], in test [12] and in [14]. Further, the AC50 (commonly the midpoint of the concentration-response curve, whichever way the signal moves) was 13.5 µM (active) in test [2]; 3.43 µM (active) in [3]; 13.7 µM (active) in test [7]; 32.1 µM (active) in [8]; 68.5 µM (active) in [13]; 12.6 µM (active) in test [15].
Turning to `COc1c(Cl)ccc(Cl)c1C(=O)O`, the outcome in test [1], in [2], in test [3], in test [4], in test [5] and in test [16] was inactive. Besides, the result in test [6], in [7], in test [8], in test [9], in test [10] and in test [11] was inactive. The compound was called inactive in [12], in test [17], in [13], in test [14] and in test [15].
With `O=C(O)c1ccccc1`, the call in test [1], in test [2], in [3], in test [4], in test [5] and in [16] was inactive. Further, the compound was called inactive in test [18], in test [6], in test [7], in [9], in test [10] and in test [11]. The result in [12], in test [17], in test [13], in test [14], in test [15] and in test [19] was inactive.
For `O=C(Nc1ccc([N+](=O)[O-])cc1Cl)c1cc(Cl)ccc1O`, the compound was classed as inactive in [1], in test [5], in [16], in test [6], in [8] and in test [9]. The outcome in test [10], in test [11], in [12], in [17], in test [13] and in [14] was inactive. Further, the call in test [15] and in [19] was inactive. Further, the AC50 in test [2] was 0.506 µM (active); in [3], 0.463 µM (active); in [4], 1.16 µM (active); in test [7], 0.652 µM (active); in test [20], 0.894 µM (active).
As to `CCCCOCCOCCOCc1cc2c(cc1CCC)OCO2`, the outcome in [1], in [2], in test [3], in test [16], in test [6] and in test [7] was inactive. The call in [8], in test [10], in test [11], in [20], in test [12] and in test [13] was inactive. The outcome in test [14], in test [15] and in test [19] was inactive. In addition, the results for the AC50 in test [4], in test [5] and in [9] were 24.3 µM (active), 89.8 µM (active) and 58.4 µM (active), respectively.
For the compound `CCCCCCC(C)OC(=O)COc1nc(F)c(Cl)c(N)c1Cl` (stereo not drawn), the call in test [1], in test [2], in test [3], in test [4], in test [5] and in test [6] was inactive. Further, the compound was classed as inactive in [7], in test [9], in test [10], in test [11], in test [20] and in test [12]. Also, the outcome in test [13], in [14], in [15] and in [19] was inactive.

The values are drawn from PubChem BioAssay (EPA / NIEHS).
